Results published in ChEMBL document CHEMBL4513146, “CO-ADD screening of Karazin Kharkiv National University (Ukraine) compounds”.
Entries with a potency or affinity are not part of this list.

Experiments:
[1] = tested on: Klebsiella pneumoniae; settings: Concentration 32 ug.mL-1;; ASSAY_TEST Inhibition of Bacterial Growth; detection method Absorption (OD600); MEDIA CAMHB; plate type 384well; NBS; CORNING #3640; time 18 hr
[2] = tested on: Candida albicans; settings: Concentration 32 ug.mL-1; ASSAY_TEST Inhibition of Fungal Growth; detection method Absorption (OD530)
[3] = tested on: Cryptococcus neoformans; settings: Concentration 32 ug.mL-1; ASSAY_TEST Inhibition of Fungal Growth; detection method Resazurin; Absorption (OD600-OD570); plate type 384well; NBS; CORNING #3640

| Structure (SMILES) | Inhibition [1] | Inhibition [2] | Inhibition [3] |
| --- | --- | --- | --- |
| Cc1ccc(NC(=O)Cn2nc3ccc(SC4CCCCC4)nn3c2=O)cc1 | -2.92% | 2.85% | -17.59% |
| O=S(=O)(c1ccc2nncn2c1)N(Cc1cccc(Cl)c1)c1ccc2c(c1)OCO2 | 8.88% | 1.66% | -13.77% |
| Cc1nnc2c(S(=O)(=O)N(Cc3ccccc3F)c3cc(F)cc(F)c3)cccn12 | 1.21% | 0.25% | -4.37% |
| Cc1ccc(NC(=O)Cn2nc3c4c5c(sc4ncn3c2=O)CCCC5)cc1C | 7.59% | 3.92% | -29.29% |
| CCC(C)NC(=O)Cn1nc2ccc(SCc3ccc(Cl)cc3)nn2c1=O (stereo not given) | 12.21% | 3.51% | -20.85% |
| Cc1cccc(NC(=O)CSc2nnc3ccc(C(=O)Nc4cccc(F)c4)cn23)c1C | -0.74% | 4.11% | -4.88% |
| CCOc1ccc(-n2ccn3c(SC(C)C(=O)Nc4cc(OC)cc(OC)c4)nnc3c2=O)cc1 (stereo not given) | 7.45% | 1.5% | -3.58% |
| Cc1c(Cl)cccc1-n1ccn2c(SCC(=O)c3c[nH]c4ccccc34)nnc2c1=O | 3.37% | 2.26% | -4.72% |
| CCc1cccc(C)c1NC(=O)CSc1nnc2ccc(C(=O)Nc3cccc(F)c3)cn12 | 5.93% | 1.09% | -4.75% |
| Cc1ccc(-c2ccc3nn(Cc4nc(-c5ccc(OC(F)(F)F)cc5)no4)c(=O)n3n2)cc1 | -0.72% | 49.09% | -8.92% |
